Where “and” joins values, the source holds several entries; their conditions need not be identical. Equal values may be shown once. In all, about 150,000 compounds went through this assay and about 6,500 (4.3%) were called active. Another 12% or so got no clear call; they are omitted. The sample holds actives, similar compounds and a random draw of the others, so the mix is not that of the screen. Some compounds were tested as several samples or in several runs, with calls that do not always agree. Unmarked numbers belong to inactive results. Calls follow the shape of the dose curve; as a rule, active = well fitted inhibition curve with a large enough effect (not every such curve was filed as active); inconclusive = small, poorly fitted or top-dose-only effect, or another doubt; inactive = no such curve, though single readings can be large or run the other way.
Each compound was assayed against 15-hydroxyprostaglandin dehydrogenase [NAD(+)] (Homo sapiens) (UniProt P15428) (assay: qHTS Assay for Inhibitors of HPGD (15-Hydroxyprostaglandin Dehydrogenase)). Conditions: purified HPGD, NADH fluorescence kinetic, PGE2 substrate; activity change, negative = inhibition: stronger effect = lower value.
Summary of the method: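 NADH formation kinetics: reaction with 30 uM PGE2 and 1 mM NAD+ (final), 20 nM enzyme, Tris-HCl pH 8 with Tween 20, after 15 min compound preincubation at room temperature. Fluorescence change, last versus first of five reads.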
% is scaled to controls: 0 for no effect and ±100 for the full control effect; potency is read from the fitted curve at half-maximal effect.

Sequence of 15-hydroxyprostaglandin dehydrogenase [NAD(+)] (Homo sapiens) (P15428 whole entry, looked up): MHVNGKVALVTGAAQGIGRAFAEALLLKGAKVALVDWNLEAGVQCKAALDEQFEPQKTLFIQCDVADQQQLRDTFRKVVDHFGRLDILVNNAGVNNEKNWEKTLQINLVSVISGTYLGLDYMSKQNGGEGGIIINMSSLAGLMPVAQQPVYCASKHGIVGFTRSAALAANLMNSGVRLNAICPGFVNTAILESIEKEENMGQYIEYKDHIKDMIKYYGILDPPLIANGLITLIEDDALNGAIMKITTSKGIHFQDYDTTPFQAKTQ

In order of falling activity change, negative = inhibition:
1. Cc1ccc(C(C)C)cc1OCCN1CCCC1  7.86%
2. N#Cc1ccc(C(=O)Nc2nc(-c3cccs3)c(C(=O)C(F)(F)F)s2)cc1  3.33%
3. CCc1nnc(NS(=O)(=O)c2ccc(NS(=O)(=O)c3ccccc3)cc2)s1  2.28%
4. Cc1ccc(C)c(OCC(=O)N2CCN(C(=O)c3ccco3)CC2)c1  1.99%
5. COCCNC(=O)c1ccccc1NS(=O)(=O)c1ccc(C)c([N+](=O)[O-])c1  1.9%
6. COc1ccnc(Oc2ccccc2)n1  -1.44%
7. Cc1ccc(S(=O)(=O)N2CCC(C(=O)N[C@@H](C)C(=O)NCc3ccco3)CC2)cc1  -1.88%
8. Cc1nc2ccc(S(=O)(=O)NC(C(=O)N3CCCCCC3)C(C)C)cc2s1 (stereo not drawn)  -2.12%
9. COC(=O)C/C=C/[C@@H](C)[C@H](NC(=O)OCC(Cl)(Cl)Cl)c1ccccc1  -2.46%
10. Cc1nc2ccc(C(=O)N3CCN(c4ccccc4)CC3)cc2s1  -2.92%
11. CCCCCCCCCOC1OC(CO)C(O)C(O)C1NC(C)=O (stereo not drawn)  -3.92%
12. O=[N+]([O-])c1ccc(N/N=C2/CCCCC2c2ccccn2)c([N+](=O)[O-])c1 (stereo not drawn)  -4.22%
13. COc1ccc(CC(=O)N/N=C(\C)c2ccccn2)cc1  -4.24%
14. CCOC(=O)c1ccc(N2C(=O)CC(N(C)Cc3ccccc3)C2=O)cc1 (stereo not drawn)  -4.27%
15. Cn1cccc1/C=N/NC(=O)c1ccc(OC(F)(F)C(F)F)cc1  -5.18%
16. Cc1cccc(C(=O)NCC(=O)OCC(=O)N2CC3(C)CC2CC(C)(C)C3)c1 (stereo not drawn)  -5.91%
17. CCOc1ccc(N2C(=O)CC(N(O)c3ccccc3)C2=O)cc1 (stereo not drawn)  -7.04%
18. Cc1cccc(NC(=O)CN2C(=O)CNC2=O)c1  -7.22%
19. CSc1nc2sc3c(c2c(=O)[nH]1)CCc1ccccc1-3  -7.61%
20. CCCCC/C=C\CC1OC1CCCCCCCC(=O)O (stereo not drawn)  -7.93%
21. C=CCNC(=O)c1cc2nc(C3CC3)cc(C(F)F)n2n1  -7.97%
22. O=C(N/N=C/c1ccc2c(c1)OCO2)c1ccc(Cn2cc([N+](=O)[O-])cn2)o1  -8.13%
23. S=C(NCCCc1cnc[nH]1)NCCCN(Cc1ccc(Cl)c(Cl)c1)c1ccc(Br)cn1  -8.19%
24. C=CCN1C(=O)C(Cc2ccc(OCC)cc2)SC1=Nc1ccc(C(=O)O)cc1 (stereo not drawn)  -8.9%
25. O=C(COC(=O)c1cc2c(s1)CCCC2)NCc1ccccc1Cl  -9.08%
26. CC1CN(S(=O)(=O)c2ccc(C(=O)NN3CCN(C)CC3)cc2)CC(C)O1 (stereo not drawn)  -9.75%
27. Cc1sc2ncnc(Sc3nc4ccccc4s3)c2c1C  -10.4%
28. CCN(CC)C(=O)CSc1nnc(-c2cccc(OC)c2)o1  -11.1%
29. Brc1cccc(-c2nnc3n2CCC3)c1  -11.6%
30. CCC(C(=O)OCC(=O)Nc1ccc(C(=O)Nc2ccc(OC)cc2)cc1)c1ccccc1 (stereo not drawn)  -12.4%
31. Cc1ccc(NC(=O)CC2S/C(=N/N=C3\CCCc4ccccc43)NC2=O)cc1 (stereo not drawn)  -13.9%
32. O=C(c1cccc2ccccc12)N1CCN(c2ccccc2F)CC1  -14.2%
33. COc1ccc(CCNC(=O)CSc2nnc(-c3cccc(F)c3)o2)cc1OC  -14.4%
34. COC(=O)c1cc2nc(-c3ccccc3)cc(C(F)(F)F)n2n1  -14.5%
35. COc1cc(NS(=O)(=O)c2ccc(N=Cc3c(C)[nH]n(-c4ccccc4)c3=O)cc2)nc(OC)n1  -14.8%
36. NS(=O)(=O)c1ccc(NC(=O)COC(=O)C2(c3ccc(F)cc3)CCCC2)cc1  -17%
37. COC(=O)c1ccc(NC(=O)Nc2ccc(C)cc2)cc1  -17.3%
38. Cc1ccc(S(=O)(=O)N2CCOCC2)cc1C(=O)NC(=S)N(Cc1ccccc1)C(C)C  -17.6%
39. Cc1ccc(Cl)cc1-c1ccc(/C=N/n2cnnc2)o1  -18.9%
40. COc1ccc(C(=O)Nc2ncc3c(n2)-c2ccccc2CC3)cc1  -20.4%
41. Cc1ccc(C(=O)CNc2ccc(F)cc2)cc1  -25.3%
42. Cc1ccc(-n2[nH]c(C)c(/C=N/NC(=O)c3cccc([N+](=O)[O-])c3)c2=O)cc1C  -25.4%
43. C/C(=N/NC(=O)c1ccc(Br)o1)c1ccc(C)o1  -27.2%
44. COc1ccc(OCc2cccc(C(=O)N3CCCC3)c2)cc1  -28.1%
45. Cc1cc([N+](=O)[O-])c(-c2ccc(/C=N/n3cnnc3)o2)cc1Cl  -28.3%

With `COC(=O)c1ccc(NCC(=O)c2ccccc2)cc1` the Potency was 17.8 µM (active).
`CCCCCCC(=O)N(O)C1CC(=O)N(c2ccccc2)C1=O` (stereo not drawn) was tested, and the Potency was 15.8 µM (active).
For `Cc1cc(-c2ccc(/C=N/n3cnnc3)o2)c([N+](=O)[O-])cc1C`, the Potency was 10 µM (active).
With `COc1c(C(=O)N2CCCC2)ccc2ccccc12` the Potency was 12.6 µM (active).
In the case of `COc1ccc(-n2c(=S)[nH]c3sc4c(c3c2=O)CCc2ccccc2-4)cc1`, the Potency is reported as 12.6 µM (active).
In the case of `COc1ccc(CN(C(=O)CSc2nnc(-c3ccc(OC)c(OC)c3)o2)c2ccc(F)cc2)cc1`, the Potency is reported as 14.1 µM (active).
`O=C(Cn1[nH]c(=O)c2ccccc2c1=O)Nc1cccc(-c2nnc3n2CCCCC3)c1` was tested, and the Potency was 14.1 µM (active).
In the case of `Cc1nc2ccc(C(=O)N3CCSCC3)cc2s1`, the Potency is reported as 1.58 µM (active).
`CCc1nnc(NS(=O)(=O)c2ccc(N=Cc3c(C)[nH]n(-c4ccc(C)cc4)c3=O)cc2)s1` was tested, and the Potency was 25.1 µM (active).
With `Oc1c(Cl)cc(Cl)c(Cl)c1Cc1c(O)c(Cl)cc(Cl)c1Cl` the Potency was 35.5 µM (active).
For `CC1CCN(C(=O)c2cc3nc(C4CC4)cc(C(F)(F)F)n3n2)CC1`, the Potency was 1.26 µM (active).

`COC(=O)C1(C(C)=O)CC2=CC[C@H]3C(=O)N(c4ccccc4)C(=O)[C@H]3[C@@H]2Cc2ccccc2[C@@H]1C[N+](=O)[O-]` (stereo partly drawn) was tested, and the activity change, negative = inhibition was -2.53% and -4.27%.
`Oc1c(Cl)cc(Cl)c(Cl)c1Cc1c(O)c(Cl)cc(Cl)c1Cl` was tested, and the activity change, negative = inhibition was -15.8% and -6.53%.
